Source: PubChem
Only some compounds are listed: those with a hit (about 5.4% of all), similar ones and a draw of the others.
Sm TGR block: blocks Schistosoma mansoni thioredoxin glutathione reductase; Q962Y6; purified TGR, DTNB reduction, TNB absorbance 405 nm; Potency, µM (titrated, usually from 114 µM), inactives show top-dose activity change, negative = inhibition, actives largely listed as inhibitors; hit rate 3% among 360,000; AID 485364; active = well fitted inhibition curve with a large enough effect; inconclusive = small, poorly fitted or top-dose-only effect; inactive = no such curve, though single readings can be large or run the other way; note: nearly all actives have a fitted effect of over 60% in size
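TGR 20 nM + NADPH 100 uM (dispensed conc.), cpd preinc 15 min RT; start with NADPH (500 uM addition) then DTNB (15 mM addition). Kinetic TNB absorbance, 405 nm filter. Four-parameter Hill fit across titration.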
VACV Venus inh: vaccinia inhibition (Venus reporter). Vaccinia virus Venus reporter expression, fluorescence. Potency, µM (series often up to 36.5 µM), for inactives: at the highest dose activity change, negative = inhibition, most hits filed as inhibitors. hit rate 0.46% among 330,000; calls by dose curve; tested in A549 cells; note: nearly all actives have a fitted effect of over 30% in size
MARV entry inh: Marburg virus entry inhibition | Marburg virus pseudotyped entry inhibition, cell reporter | Potency, µM (titrated, usually from 37.8 µM), for inactives: at the top dose activity change, negative = inhibition, most hits filed as inhibitors | hit rate 1.8% among 300,000 | AID 540276; calls by dose curve; tested in HEK293 cells
FMDV inh: blocks foot and mouth disease virus | FMDV antiviral cell-based qHTS | Potency, µM (highest dose often 57.9 µM), without a hit: at the highest dose activity change, negative = inhibition, most hits filed as inhibitors | hit rate 1.2% among 410,000 | AID 1159524; calls by dose curve; tested in HEK293T cells; note: read-out not given here; nearly all actives have a fitted effect of over 45% in size
Lassa entry inh: inhibitors of Lassa virus binding or cell entry | Lassa virus pseudotype entry inhibition, cell reporter | Potency, µM (series often up to 37.9 µM), for inactives: at the top dose activity change, negative = inhibition, hits mostly inhibitors | hit rate 1.2% among 300,000 | AID 540256; calls by dose curve; tested in HEK293 cells; note: nearly all actives have a fitted effect of over 50% in size
VACV mCherry inh: inhibitors of vaccinia virus infection (mCherry reporter signal). hit rate 0.63% among 310,000. Vaccinia virus mCherry reporter infection, fluorescence. Potency, µM (doses to about 36.5 µM), without a hit: at the highest dose activity change, negative = inhibition, hits mostly inhibitors; calls by dose curve; tested in A549 cells; note: nearly all actives have a fitted effect of over 35% in size
An asterisk follows results filed as active; i = inactive; u = inconclusive; x = no result shown; [ ] = another dose, or the depositor's remark. % is set by controls: 0 for no effect and ±100 for the full control effect; potency is the fitted concentration of half-maximal effect.

SMILES	Sm TGR block	VACV Venus inh	MARV entry inh	FMDV inh	Lassa entry inh	VACV mCherry inh
CC(=O)N1N=C(c2ccco2)CC1c1cccs1 (configuration not stated)	44.7µM*	-15.4%	6.5%	x	-9.8%	i
CCOc1ccc(NC(c2ccccc2)P(=O)(OC)OC)cc1 (configuration not stated)	15.8µM*	x	x	-1.2%	x	x
CN(C(=O)COc1coc(CN2CCN(c3ccccc3)CC2)cc1=O)c1ccccc1	39.4%	-14.9%	u	-0.4%	2.6%	-10.3%
CN(C)C=Nc1ncc2c3ccccc3n(CCN(C)C)c2c1C#N	6.1%	-11.4%	11.2µM*	0.6%	-19.2%	x
N#Cc1c(N)oc(-c2ccccc2)c1-c1ccccc1	4.5%	-1.5%	-10.8%	0.0%	5.6%	-1.4%
O=[N+]([O-])c1cccc(S(=O)(=O)N2CN(c3ccc(Br)cc3)c3nc4ccccc4nc32)c1	x	-8.9%	-0.2%	-6.5%	15.4%	i
CCCCCCCCCCCC[n+]1ccc(C)c2ccccc21	x	-9.5%	x	x	x	-11.2%
C/C(=N\Nc1ccc([N+](=O)[O-])cc1)c1ccc(C#N)cc1	-0.5%	0.0%	u	-1.6%	-18.6%	-19.6%
O=C(NCc1ccco1)c1ccc2nc3sc4c(c3c(=O)n2c1)CCCC4	11.2µM*	x	-3.4%	x	x	x
CCOC(=O)c1c(C)nc2ccccc2c1-c1ccccc1	1.4%	-9.8%	-1.0%	-14.8%	4.0%	-13.6%
Cc1nc2c(oc3ccccc32)c(=O)o1	11.2µM*	x	6.5%	84.0%	u	x
O=C(c1ccc([N+](=O)[O-])cc1[N+](=O)[O-])N1CCc2ccccc21	-9.8%	u	-0.5%[46.1 µM]	-8.8%	0.4%[46.1 µM]	2.24µM*
Cc1ccccc1C(=O)N1CCN(c2ccc(NC(=O)c3ccc4c(c3)OCO4)cc2)CC1	11.9%	-17.5%	u	12.6µM*	u	i
CCOC(=O)CN1C(=O)[C@]2(OCCC=C[C@@H]2C)c2c(Br)cccc21	x	x	-20.1%[14.2 µM]	x	x	x
Cc1ccccc1NC(=S)Nc1ccc2[nH]c(=O)[nH]c2c1	-32.8%	6.0%	-11.9%[46.1 µM]	-15.4%	23.2%[46.1 µM]	-16.7%
C=CC[C@@H]1C=CC(ON=C(C)CCC(=O)OC[C@H]2O[C@H](C#Cc3ccccc3)C=C[C@H]2Oc2ccc(C)cc2)[C@H](CO)O1 (some centres not stated)	x	x	29.4%[14.2 µM]	x	x	x
O=C(Nc1ccc2nc(-c3ccc(Br)o3)[nH]c2c1)c1cccs1	25.1µM*	-11.3%	u	-5.3%	u	30.6%
CCOc1ccccc1NC(=O)Cn1c(=O)nc(-c2ccccc2F)c2cc(Cl)ccc21	-11.6%	-18.3%	x	u	u	-2.8%
CC(c1ccccc1)N1C(=O)/C(=C/c2ccncc2)SC1=S (configuration not stated)	0.0%	x	x	31.6µM*	x	x
COc1ccc(Cl)cc1NC(=O)CNc1ccccc1CN(C)C1CCCCC1	1.1%	-14.2%	2.51µM*	u	u	-20.9%
S=C(NCCCc1cnc[nH]1)NCCCN(Cc1ccc(Cl)cc1)c1cc(-c2ccccc2)ccn1	x	-23.2%	x	x	x	-7.4%
Cc1ccc(NC(=O)CN(C)C(=O)Cn2ncc(Cl)c(Cl)c2=O)cc1	u	u	5.01µM*	0.0%	15.8µM*	u
Cc1cc(Cl)ccc1OC(C)C(=O)Nc1ccccc1N1CCOCC1 (configuration not stated)	3.8%	-6.3%	u	u	u	-9.5%
Cc1ncc2c(c1CNC(=O)c1ccccc1F)CCN(C(=O)c1ccc3c(c1)OCCO3)C2	x	-6.8%	x	-7.6%	x	-8.6%
NS(=O)(=O)c1ccc(CCNc2nn3c(-c4cccc(OC(F)(F)F)c4)cnc3s2)cc1	x	u	x	22.4µM*	x	u
SMILES	Sm TGR block	VACV Venus inh	MARV entry inh	FMDV inh	Lassa entry inh	VACV mCherry inh
Oc1ccc(/C=N/Nc2ccc3ccccc3c2)c(O)c1	44.7µM*	-6.9%	25.8%	69.6%	u	i
O=C(Nc1nc(-c2ccccc2)cs1)Nc1ccc(F)cc1F	52.6%	-12.2%	-26.9%	-8.0%	u	-26.9%
c1cnc2nc(-c3ccc4c(c3)OCO4)cn2c1	13.4%	0.6%	u	45.3%	-29.1%	-7.9%
CCOC(=O)c1sc2ccccc2c1OC(=O)c1ccc(C)cc1	9.1%	-4.8%	-25.8%	15.2%	4.47µM*	-13.3%
O=C(/C=C1\NC2(CCCC2)Cc2ccccc21)C(=O)N/N=C/c1ccccc1O	-7.4%	u	11.2µM*	4.4%	14.6µM*	12.6µM*
CCC(C)(C)n1nnnc1C(c1cc(OC)ccc1OC)N1CCN(Cc2ccccc2)CC1 (configuration not stated)	31.6µM*	-5.6%	u	-1.2%	-7.7%[46.1 µM]	-1.2%
O=C(CSc1nnc(-c2cnccn2)n1Cc1ccco1)c1ccccc1	35.5µM*	x	9.7%	0.0%	-0.2%	x
CC(=O)Nc1sc(N/N=C\c2ccccc2Cl)nc1-c1cccs1	-9.1%	u	-15.6%	20.2%	-0.3%	11.2µM*
CN(C)C(=O)NC(Nc1cccc([N+](=O)[O-])c1)C(Cl)(Cl)Cl (configuration not stated)	20µM*	x	2.4%	-18.2%	-9.8%	x
CCN1CCOC(=O)C1CC(=O)Nc1ccc(Br)cc1 (configuration not stated)	7.94µM*	-3.7%	4.4%[46.1 µM]	15.2%	12.4%[46.1 µM]	-5.3%
COCCN1C(=O)NC(=O)/C(=C\c2ccc(F)cc2)C1=O	u	x	x	-5.4%	x	x
Cc1oc(-c2cccs2)nc1CS(=O)CC(=O)NCCc1ccccc1 (configuration not stated)	10µM*	-9.7%	x	13.8%	x	u
Cc1cccc(N2CCN(C(=O)c3ccc(N4CCCC4=O)cc3)CC2C)c1 (configuration not stated)	-14.8%	-25.5%	u	31.6µM*	u	u
O=C(CCc1ccc(S(=O)(=O)NC2CCCCC2)cc1)NCc1ccccn1	35.5µM*	-3.3%	4.0%	33.3%	-1.4%	-27.4%
CC(C)c1ccc(N(C(=O)c2csnn2)C(C(=O)NC2CCCC2)c2cccnc2)cc1 (configuration not stated)	-2.4%	-4.6%	-9.0%[46.1 µM]	1.2%	1.58µM*	-14.3%
CCOC(=O)[C@]12Cc3ccccc3[C@H]1N(CCC(=O)OC)C(=O)c1ccccc12	x	-12.7%	x	u	x	-17.2%
Cc1ccc(CSCC(=O)NCc2ccco2)cc1	0.0%	-9.2%	-11.3%	3.5%	1.41µM*	i
CCCOc1ccc(C(=O)NNC(=S)NC(=O)c2ccccc2)cc1	6.2%	u	x	u	x	u
O=C(NCCc1csc(-c2cccnc2)n1)c1ccc(F)c(F)c1	4.2%	-4.7%	x	-27.0%	-3.5%[46.1 µM]	-10.2%
COc1ccc(-c2nc3ccccc3n2Cc2ccc(C)cc2)cc1	u	-19.2%	9.4%[46.1 µM]	9.9%	0.7%	x
CC(C)(C)c1ccc(-c2nnc(-c3ccccc3NC(=O)c3ccc(F)cc3F)o2)cc1	-2.2%	-1.7%	10.0%[46.1 µM]	16.1%	2.7%[46.1 µM]	2.9%
CC(=O)Nc1cc2c(=O)n(Cc3ccccc3)c(C)nc2cc1N1CCOCC1	6.31µM*	-2.0%	25.1%	38.7%	22.5%	-13.4%
COc1ccc(CC(=O)OCCN(C)C)cc1	0.8%	-16.5%	-2.2%	-5.3%	21.5%	i
COc1ccccc1NC(=O)COC(=O)c1ccccc1OCC(=O)Nc1ccc(SC(F)F)cc1	4.6%	-9.9%	-1.0%	-18.1%	3.4%	-14.7%
COc1cccc(CNC(=O)c2c(OC)cc(=O)n3c2CCN(C(=O)c2cc(F)cc(F)c2)CC3)c1	x	0.0%	x	6.1%	x	-10.2%
